Measurements published in PubChem BioAssay AID2314 (National Center for Advancing Translational Sciences (NCATS), 2010).
Out of some 300,000 compounds screened, about 37,000 (12%) were called active. No stated cut-off is given here; in the data, active means max response mostly above about 13% (no sharp cut-off); inactive means mostly below about 14%. This excerpt belongs to a sample that is enriched for actives.

Experiment: Cycloheximide Counterscreen for Small Molecule Inhibitors of Shiga Toxin; further: read at 38.3 µM for the half of the compounds with a filed dose; 0% is about no effect
Details: cell reporter, cycloheximide protein synthesis inhibition counterscreen; stronger effect = higher value
In the case of `Cc1cc(C)c2oc(C(=O)Nc3ccc(S(=O)(=O)Nc4nccc(C)n4)cc3)cc(=O)c2c1`, the max response is reported as 5.57% (inactive). In the case of `O=C(O)C1CCN(C(=O)OCc2ccccc2)CC1`, the max response is reported as 40.2% (active). In the case of `N/C(=N\OC(=O)CCc1ccccc1)c1cccnc1`, the max response is reported as 27.3% (active). For `CC(=O)Nc1ccc(NS(=O)(=O)c2ccc3c(c2)NC(=O)CC(=O)N3)cc1`, the max response was -2.79% (inactive). In the case of `COc1ccc(C)cc1NC(=O)NCCCCc1ccccc1`, the max response is reported as 7.65% (inactive). With `CCOC(=O)c1c(NC(=O)/C=C/c2ccco2)sc(C)c1C` the max response was -2.54% (inactive). In the case of `CCOC(=O)N1CCN(Cc2nc3cc(NC(C)=O)ccc3n2C)CC1`, the max response is reported as -2.56% (inactive). For `Cc1ccc(/C=N/NC(=O)CSc2ccccn2)o1`, the max response was 17.1% (inactive). For `CCCCC(C(=O)NC(C)(C)C)N(Cc1ccccc1)C(=O)c1snc(C(N)=O)c1N` (stereo unspecified), the max response was -0.829% (inactive). With `O=C(N/N=C/c1ccc([N+](=O)[O-])cc1)C(=O)N1CCCC1` the max response was -0.79% (inactive). In the case of `Cc1cccc(C(=O)NNC(=O)c2cccc([N+](=O)[O-])c2)c1`, the max response is reported as 0.787% (inactive). In the case of `CC(NC(=O)CNC(=O)Cc1cccc2ccccc12)c1ccc(S(N)(=O)=O)cc1` (stereo unspecified), the max response is reported as 4.99% (inactive). With `COc1ccc(C2=NN(C(C)=O)C(c3ccccc3)C2)cc1` (stereo unspecified) the max response was 20.9% (active). For `CCc1ccccc1NC(=O)NCCN1CCCCC1`, the max response was -2.65% (inactive). With `CC(C)=CCN1CCN(Cc2ccc(Oc3ncccn3)cc2)CC1CCO` (stereo unspecified) the max response was -1.38% (inactive). With `FC(F)(F)c1ccnc(Oc2ccc(C3=NCCS3)cc2)c1` the max response was 42.3% (active). With `O=C(Nc1cccc(S(=O)(=O)Nc2ccc(Cl)cc2)c1)c1ccc2c(c1)OCCO2` the max response was 12.5% (active). With `Cc1[nH]n(-c2ccc([N+](=O)[O-])cc2)c(=O)c1C=NCCN1CCN(C(=O)c2ccccc2F)CC1` the max response was -3.41% (inactive). With `Cc1ccc2oc(=O)c3cnn(CC(=O)N(Cc4ccco4)C4CCCCC4)c3c2c1` the max response was -5.66% (inactive). In the case of `Cc1cc(-n2cnc(-c3cn(C)nc3C)n2)no1`, the max response is reported as 21.3% (active). In the case of `C/C(=N\NC(=O)OC(C)(C)C)c1ccc[nH]1`, the max response is reported as 42.4% (active). With `Cc1ccc(C)c(N2CCN(S(=O)(=O)c3c(C)[nH]c(C)c3C(=O)N3CCCC3)CC2)c1` the max response was -1.94% (inactive). For `CCOc1cc(N2CCOCC2)c(OCC)cc1NC(=O)c1ccc(C)s1`, the max response was -4.86% (inactive). With `CC(=O)Nc1cccc(-c2csc(Nc3cccc(C)n3)n2)c1` the max response was 50.7% (active). With `Cc1[nH]c(=O)c(C(=O)/C=C/c2ccccc2)c2c1CCCC2` the max response was -1.39% (inactive). With `CCOC(=O)n1c(SCC(=O)N(CC)CC)nc2ccccc21` the max response was 0.246% (inactive). For `Cc1nc2ccccc2c(=O)n1NC(=O)c1ccccc1`, the max response was -1.37% (inactive). In the case of `CC1(C)CC(=O)CC2(C1)NCC(c1ccccc1Cl)c1c2[nH]c2ccccc12` (stereo unspecified), the max response is reported as 2.51% (inactive). For `CC(C)(C)OC(=O)N/N=C/c1ccc(C(=O)O)cc1`, the max response was 29.1% (active). In the case of `CCCc1nn(C)c2c(=O)[nH]c(-c3cc(S(N)(=O)=O)ccc3OCC)nc12`, the max response is reported as -4.06% (inactive). With `Cc1ccc(S(=O)(=O)N/N=C(\c2ccccc2)C2CC2)cc1` the max response was -0.529% (inactive). With `Cc1cccc(C)c1NC(=S)N1CCCCCC1` the max response was -7.53% (inactive). For `Cc1c(C(=O)NCCN(C)C)oc2ccc(S(=O)(=O)N3CCCC3)cc12`, the max response was 2.66% (inactive). In the case of `Cc1ccc(NC(=O)c2ccc(S(=O)(=O)NCC3CCCO3)cc2)cc1C` (stereo unspecified), the max response is reported as 9.52% (inactive). With `COc1cccc(C(=O)NC(=O)Nc2nc(C)cc(C(F)(F)F)n2)c1` the max response was -1.67% (inactive). With `COc1ccc(C(CNC(=O)COc2ccccc2OC)N2CCCCC2)cc1` (stereo unspecified) the max response was -6.3% (inactive). For `Cc1cccc(C(=O)Nc2nnc(S(=O)(=O)N3CCCCCC3)s2)c1`, the max response was -1.9% (inactive). For `CCOc1cccc(/C=N/NC(=S)NCCN2CCOCC2)c1O`, the max response was 9.08% (inactive). In the case of `COc1ccc(NS(=O)(=O)c2ccc(N3CCOCC3)c(NC(=O)c3ccccc3Br)c2)cc1`, the max response is reported as -1.16% (inactive). In the case of `Cn1c(=O)c(C(=O)Nc2ncccn2)c(O)c2ccccc21`, the max response is reported as 17.3% (active). With `COc1ccc(C(=O)CSc2nnc(-c3ccco3)o2)cc1` the max response was 11.4% (inactive). For `CCNS(=O)(=O)c1ccc(NC(=O)c2cncc(Br)c2)cc1`, the max response was -2.2% (inactive). In the case of `CCOc1ccccc1NC(=O)Cc1cccs1`, the max response is reported as -3.39% (inactive). In the case of `CCOC(=O)c1c(NC(=O)C2CC=CCC2C(=O)O)sc(C)c1CC` (stereo unspecified), the max response is reported as -3.33% (inactive). With `CC(C)(C)[C@H]1C=C(C(=O)NCc2ccccc2)O[C@@H](OCc2ccc(CO)cc2)C1` the max response was -1.33% (inactive). In the case of `O=C(NCCCN1CCCCCC1)c1ccc(N2CCCC2=O)cc1`, the max response is reported as -4.57% (inactive). With `COc1cc2ccccc2cc1C(=O)Nc1ccc(S(=O)(=O)Nc2cc(C)on2)cc1` the max response was -2.65% (inactive). For `Nc1c(C(=O)NCc2ccccc2)sc2nc3c(cc12)C(=O)CCC3`, the max response was 8.86% (inactive). In the case of `Cc1nn2c(NCCN(C)C)c3c(nc2c1-c1ccccc1)CCC3`, the max response is reported as -2.49% (inactive). For `CCC(C)C(=O)Nc1ccccc1N1CCN(c2ccc(F)cc2)CC1` (stereo unspecified), the max response was 5.61% (inactive). For `Cc1nn(-c2ccccc2)c(C)c1/C=C/C(=O)OC(C)C(N)=O` (stereo unspecified), the max response was 18.6% (active). For `CC(=O)Oc1ccc(C(=O)Nc2nccs2)cc1`, the max response was 11.1% (inactive). In the case of `COc1ccc(N(CC(=O)NCCSCc2cccc(Cl)c2)S(C)(=O)=O)cc1`, the max response is reported as 10.3% (inactive). With `O=c1c2cc([N+](=O)[O-])ccc2nc2n1CCC2` the max response was -3.29% (inactive). With `COc1ccccc1C1CCN(C(=S)Nc2ccc(Br)cc2)CC1` the max response was 21.5% (active). In the case of `COc1cc(C(=O)NNC(=O)c2ccc(S(=O)(=O)N3CCCCC3)cc2)cc(OC)c1OC`, the max response is reported as -1.13% (inactive). With `COc1ccc(-n2c(C)nc3c(cnn3-c3ccccc3)c2=O)cc1` the max response was -2.87% (inactive). In the case of `Nc1cccc(-c2cc(-c3ccccc3)nc(-c3cccc(N)c3)n2)c1`, the max response is reported as -5.19% (inactive). In the case of `COc1cc(/C=C/C(=O)N2CCc3ccccc3C2)cc(OC)c1OC`, the max response is reported as 0.558% (inactive). In the case of `CN(c1ccc(C(=O)N2CCc3ccccc3C2)cc1)S(C)(=O)=O`, the max response is reported as 18.8% (inactive). For `COc1ccc(N2CCN(C(=O)[C@@H](NC(=O)c3cc(OC)cc(OC)c3)C(C)C)CC2)cc1`, the max response was -0.698% (inactive). With `CN(C)c1ccc(NC(=S)N(CCc2ccccc2)C2CC(=O)N(c3c(Cl)cccc3Cl)C2=O)cc1` (stereo unspecified) the max response was 9.01% (inactive). For `O=C(NC(=S)N1CCN(Cc2ccccc2)CC1)c1ccccc1`, the max response was 10.6% (inactive). In the case of `COc1ccc(C(=O)NC(=S)Nc2ccc(N3CCCC3)cc2)cc1OC`, the max response is reported as -0.974% (inactive). In the case of `Cn1c(=NC(=O)CSCC(=O)N2CCCCC2)sc2ccccc21`, the max response is reported as 2.51% (inactive). In the case of `O=C(Cc1ccc([N+](=O)[O-])cc1)Nc1ccc(C(=O)N2CCOCC2)cc1`, the max response is reported as -1.78% (inactive). With `C[C@@H]1C(c2ccc(F)cc2)=NN(c2ccc(Br)cc2)[C@H]1C(=O)N1CCOC1=O` the max response was -1.82% (inactive). For `Cc1cc(C(=O)COc2ccccc2[N+](=O)[O-])c(C)n1-c1cccc(S(=O)(=O)N2CCOCC2)c1`, the max response was 0.979% (inactive). With `O=C(Nc1ccc(C(=O)N2CCCCC2)cc1)c1cccc([N+](=O)[O-])c1` the max response was -4.06% (inactive). With `NC(=S)N/N=C/c1coc2cc(Cl)ccc2c1=O` the max response was -4.85% (inactive). With `C#CCOc1ccc(/C=C2/C(=O)ON=C2C)cc1OCC` the max response was 3.92% (inactive). For `CCOc1cc(NC(=O)c2ccco2)c(OCC)cc1NC(=O)COc1ccccc1`, the max response was -3.22% (inactive). In the case of `CN1CCN(c2ccc([N+](=O)[O-])c(Sc3nc4ccccc4[nH]3)c2)CC1`, the max response is reported as -2.61% (inactive). In the case of `COCCNC(=O)NC(=O)COC(=O)C1(c2ccc(Cl)cc2)CC1`, the max response is reported as 7.97% (inactive). For `CC(C)(C)c1cc2cccnc2n1Cc1cccc(F)c1`, the max response was -4.56% (inactive). For `O=[N+]([O-])c1cc(S(=O)(=O)CCCN2CCOCC2)ccc1F`, the max response was -6.03% (inactive). With `COc1cc(Cl)ccc1OCc1cc(C(=O)N(C)CCc2c(C)n[nH]c2C)no1` the max response was 32.5% (inactive). With `O=C(Nc1c2c(nc3ccccc13)CCCC2)c1ccccc1Br` the max response was -2.17% (inactive). With `COC(=O)c1sccc1NC(=O)c1csc2c1CCCC2` the max response was 11.4% (inactive). With `Cc1cc2c(c(=O)n1C)C(C(C)C)C(C#N)=C(N)O2` (stereo unspecified) the max response was -2.6% (inactive). In the case of `CC(C)C(C(=O)NCc1ccco1)N(CC1CCCO1)C(=O)CNS(=O)(=O)c1ccc(F)cc1` (stereo unspecified), the max response is reported as -6.69% (inactive). With `COCc1ccc(C(=O)NC2CC(C)(C)Cc3c2cnn3-c2ccc(C)cc2)o1` (stereo unspecified) the max response was 4.44% (inactive). In the case of `Cc1cc(=O)n2nc(N3CCCC(C(=O)NCc4cccc(Cl)c4)C3)sc2n1` (stereo unspecified), the max response is reported as -3.8% (inactive). In the case of `O=C(/C=C/c1ccco1)Nc1ccc(Oc2ccccc2)cc1`, the max response is reported as 37.9% (active). With `Cc1nnc(SCC(=O)Nc2ccc(S(=O)(=O)Nc3ccc(Cl)nn3)cc2)s1` the max response was -1.1% (inactive). In the case of `COc1ccc(C(=O)NNC(=S)NC(=O)c2ccccc2[N+](=O)[O-])cc1`, the max response is reported as 2.1% (inactive). For `CCOc1ccc(Br)cc1S(=O)(=O)Nc1ccc(C(=O)OC(C)C(=O)N(C)c2ccccc2)cc1` (stereo unspecified), the max response was 0.522% (inactive). With `Cc1nc(N2CCOCC2)nc2c1CCCC2` the max response was 9.25% (inactive). In the case of `O=[N+]([O-])c1ccccc1NCc1ccc(Cl)cc1`, the max response is reported as 19.5% (active). For `COc1ccc(C(=O)Nc2sc(C)c(C)c2CN2CCOCC2)cc1`, the max response was 80% (active). With `COC(=O)c1ccc(NC(=O)c2ccco2)cc1` the max response was 25.4% (active).
